Each sequence was assayed on PPARg:RXRa (NR concentration 180 nM, RXRa partner concentration 90 nM) (assay: PBM binding z-score (relative to random genomic background probes); higher = stronger binding; sequences stand for … in GC…GCGATTGACAGCGTAGAATGAAGG).
In short: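 Probes were double-stranded and carried 34-nt variable regions with direct-repeat seeds, single-nucleotide variants, half-site ablations and random human genomic background sequences, printed on custom Agilent 4×180K protein-binding microarrays. Arrays were incubated 1 h with ligand-free nuclear receptor dimers in PBS pH 7.4, 2% milk, 0.02% Triton X-100, 1 mM DTT, 0.2 mg/mL BSA and 0.4 mg/ml salmon testes DNA. Antibodies against each partner (one per run) detected binding, and scanned fluorescence was regression-normalized. Binding z-scores use the random background probes as reference.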
CCGACTGGGCCAAGGTCATTGATCAGTCAAAGCA was tested, and the PBM binding z-score was 2.29. CAAACTAGGTCACGCAAGGTCAAAGTCGAATGAC was tested, and the PBM binding z-score was 10.2. In the case of GCTGCTACGTCAGGTTGGTCAGCTAACGGGTACG, the PBM binding z-score is reported as -0.0701. With TCTCGGAGGACAAGAAAGGTCAGAGCTCGACATC the PBM binding z-score was 0.803. ACAATGAGGTTATACGTAGATCAGGGAAGAAAGT gave a PBM binding z-score of 1.84. GCGACTGGGGCAAAGCAGGTGACCATAAGGTTGG showed a PBM binding z-score of 0.993. ACCGAAAGGTCGAGGTGAGTATAGAGAAAGGGAA showed a PBM binding z-score of 3.28. ATACCAAGGCGATCGTGAGGTCGTTGATACTAAC gave a PBM binding z-score of 0.16. TCAGACAGGTGAAGGTAACTCACGTACGCAGTCG was tested, and the PBM binding z-score was 0.954. In the case of TCATATAAGTAAAGGTGAAAGTCGAACGATATGA, the PBM binding z-score is reported as 1.98. In the case of CGAACTAGGTTATCCAGGACAGTGAATACATTGA, the PBM binding z-score is reported as 2.82. With GGAACGAGGGCAAGTTGATAGCCGAGTTTGATGG the PBM binding z-score was 0.924. CGAATTAGGTCATCCAGGACAGTGAATACATTGA gave a PBM binding z-score of 7.49. With TGAATGAGGTTATAAGATCAGGGGACGTTGCAAA the PBM binding z-score was 1.65. In the case of ATATGTAGGTTAGCGGGTCATTCAGTTTGCGCAT, the PBM binding z-score is reported as 6.81. For GCTTACGGGTCAAAGGTTATAGCGTGAATAGAAT, the PBM binding z-score was 11. In the case of CAGCCTAGGTCAGGTCCAGTATAGGAGGAACGTT, the PBM binding z-score is reported as 0.465. ACTATAAGTTGACTTAGGGCAACCGATACGACGC gave a PBM binding z-score of 1.23. For ATCTTTAGGTAAAGATAGTTCAGTGAATGCAAAT, the PBM binding z-score was 0.63. TCTGATAGGTCAACGATGGTCAGCTAATCTGCTA was tested, and the PBM binding z-score was 3.47. For TAGCCTAGGTCATGCGGGCCAGTTTAGTGTCGGC, the PBM binding z-score was 1.32. GCGACTGGGGCAAAGCAGCTTACCATAAGGTTGG was tested, and the PBM binding z-score was 1. For ATCGAAAGGTGGTGAGGTGAGTATACAGAAAGGC, the PBM binding z-score was 0.668. CATGCTAGGTCAATGGTCAGCTAAAGCAGCTCGC gave a PBM binding z-score of 4.43. TCTCGGAGGACACGAAAGGCCAGAGCTCGACATC gave a PBM binding z-score of 0.264. AGAACGAGGTCAATGAGTTGATAGCACGGGTGGC was tested, and the PBM binding z-score was 6.36. With CCTTACGGGTCACGAGGTTCTAGCACGACGAGCG the PBM binding z-score was 6.59. For CTCGAAAGGTCGGTTCAGGTGAGTATACGGATAA, the PBM binding z-score was 0.546. CCTACTGGGCCATTTAGAGGTCATTGATCATATG was tested, and the PBM binding z-score was 2.24. CGTCCAAGGACAGAGAGGTCAGTGAATGCCGAGT gave a PBM binding z-score of 0.584. ACAGACAGGTGAGTGAAGGTAAATCAGCTGGACG showed a PBM binding z-score of 0.739. CGTCCAAGGTGAAAGGTCAGTGAAGAGATGACGG was tested, and the PBM binding z-score was 9.57. With CAAACTAGGTCACAGAGGTCATAGTCCGTGCGTA the PBM binding z-score was 10. With TAGCCTAGGTCATGGGTCAGTATACCACGCGAAC the PBM binding z-score was 6.78. For AACTCTAGGTAAGACTCAGTTCAGTGAAGAACGC, the PBM binding z-score was 0.00417. TTAATGAGGTTATAAGATCAGGGAACGTTGCAAA was tested, and the PBM binding z-score was 1.96. For CGAACGAGGGCATGAGTTGATAGAAAATGCCGAT, the PBM binding z-score was 1.42. CAAACTAGGTCACGAAAGCTCAAAGTCGAATGAC showed a PBM binding z-score of 9.27. CAAACTAGGTCACTGAGGTCAAAGTCCGTGCGTA showed a PBM binding z-score of 9.39. In the case of CCTTACGGGTCACGAGGTTTTAGCACGACGAGCG, the PBM binding z-score is reported as 6.51.

Source: the supplement of paper PMC6555819
